In the supplement of paper PMC8728848:
Many of the other results were omitted from the sample, so the strongest signals are more common in it than they were.

What was measured:
Assay in all cases: glycan array binding signal (z-score within array); higher = stronger binding
Details in all cases: glycan notation: IUPAC condensed, linker removed
[1] = target: 4d8dNeu5Ac(a2-3)Gal(b1-4)Glc
Summary of the method: (§1)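 The binding signal is a Z-score computed within each array and averaged over linkers. Arrays of the same protein sequence at different concentrations or buffers were also averaged together. Data originate from 3228 arrays in the Consortium for Functional Glycomics database, kept only where the protein sequence was available.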

[2] = target: 4dNeu5Ac(a2-3)Gal(b1-4)Glc
Summary of the method: as §1

[3] = target: Fuc(a1-2)Gal(b1-3)GlcNAc(b1-2)Man(a1-3)[Fuc(a1-2)Gal(b1-3)GlcNAc(b1-2)Man(a1-6)]Man(b1-4)GlcNAc(b1-4)GlcNAc
Summary of the method: as §1

[4] = target: Fuc(a1-2)Gal(b1-3)[Fuc(a1-4)]GlcNAc(b1-2)Man(a1-3)[Fuc(a1-2)Gal(b1-3)[Fuc(a1-4)]GlcNAc(b1-2)Man(a1-3)]Man(b1-4)GlcNAc(b1-4)GlcNAc
Summary of the method: as §1

[5] = target: Fuc(a1-2)[Gal(a1-3)]Gal(b1-3)GlcNAc
Summary of the method: as §1

[6] = target: Fuc(a1-2)[Gal(a1-3)]Gal(b1-4)GlcNAc(b1-3)[Fuc(a1-2)[Gal(a1-3)]Gal(b1-4)GlcNAc(b1-6)]GalNAc
Summary of the method: as §1

[7] = target: Fuc(a1-2)[GalNAc(a1-3)]Gal(b1-4)GlcNAc(b1-2)Man(a1-3)[Fuc(a1-2)[GalNAc(a1-3)]Gal(b1-4)GlcNAc(b1-2)Man(a1-6)]Man(b1-4)GlcNAc(b1-4)[Fuc(a1-6)]GlcNAc
Summary of the method: as §1

[8] = target: Fuc(a1-2)[GalNAc(a1-3)]Gal(b1-4)GlcNAc(b1-3)Gal(b1-4)GlcNAc
Summary of the method: as §1

[9] = target: Fuc(a1-2)[GalNAc(a1-3)]Gal(b1-4)[Fuc(a1-3)]GlcNAc(b1-3)GalNAc
Summary of the method: as §1

[10] = target: Fuc(a1-3)[Gal(b1-4)]GlcNAc(b1-3)[Fuc(a1-2)]Gal(b1-4)Glc
Summary of the method: as §1

Fuc(a1-4)GlcNAc = target: Fuc(a1-4)GlcNAc
Summary of the method: as §1

[11] = target: Gal(b1-3)Gal(b1-4)GlcNAc(b1-2)Man(a1-3)[Gal(b1-3)Gal(b1-4)GlcNAc(b1-2)Man(a1-6)]Man(b1-4)GlcNAc(b1-4)GlcNAc
Summary of the method: as §1

[12] = target: Gal(b1-3)GlcNAc(a1-6)Gal(b1-4)GlcNAc
Summary of the method: as §1

[13] = target: Gal(b1-3)GlcNAc(b1-3)Gal(b1-4)Glc
Summary of the method: as §1

[14] = target: Gal(b1-3)GlcNAc(b1-3)Gal(b1-4)[Fuc(a1-3)]GlcNAc(b1-6)[Gal(b1-3)GlcNAc(b1-3)]Gal(b1-4)Glc
Summary of the method: as §1

[15] = target: Gal(b1-3)[Fuc(a1-4)]GlcNAc(b1-2)Man(a1-3)[Gal(b1-3)[Fuc(a1-4)]GlcNAc(b1-2)Man(a1-6)]Man(b1-4)GlcNAc(b1-4)GlcNAc
Summary of the method: as §1

[16] = target: Gal(b1-3)[Fuc(a1-4)]GlcNAc(b1-3)Gal(b1-4)[Fuc(a1-3)]GlcNAc
Summary of the method: as §1

[17] = target: Gal(b1-3)[Fuc(a1-4)]GlcNAc(b1-3)Gal(b1-4)[Fuc(a1-3)]GlcNAc(b1-6)[Gal(b1-3)[Fuc(a1-4)]GlcNAc(b1-3)]Gal(b1-4)Glc
Summary of the method: as §1

[18] = target: Gal(b1-3)[Neu5Ac(a2-6)]GalNAc
Summary of the method: as §1

Gal(b1-4)Glc = target: Gal(b1-4)Glc
Summary of the method: as §1

[19] = target: Gal(b1-4)GlcNAc(b1-2)Man(a1-6)[GlcNAc(b1-2)Man(a1-3)]Man(b1-4)GlcNAc(b1-4)[Fuc(a1-6)]GlcNAc
Summary of the method: as §1

[20] = target: Gal(b1-4)GlcNAc(b1-2)Man(a1-6)[Man(a1-3)]Man(b1-4)GlcNAc(b1-4)[Fuc(a1-6)]GlcNAc
Summary of the method: as §1

[21] = target: Gal(b1-4)GlcNAc(b1-3)Gal(b1-4)GlcNAc(b1-2)Man(a1-3)[Gal(b1-4)GlcNAc(b1-3)Gal(b1-4)GlcNAc(b1-2)Man(a1-6)]Man(b1-4)GlcNAc(b1-4)[Fuc(a1-6)]GlcNAc
Summary of the method: as §1

[22] = target: Gal(b1-4)GlcNAc(b1-3)Gal(b1-4)GlcNAc(b1-3)Gal(b1-4)GlcNAc
Summary of the method: as §1

[23] = target: Gal(b1-4)GlcNAc(b1-3)Gal(b1-4)GlcNAc(b1-3)Gal(b1-4)GlcNAc(b1-3)Gal(b1-4)GlcNAc(b1-2)Man(a1-3)[Gal(b1-4)GlcNAc(b1-3)Gal(b1-4)GlcNAc(b1-3)Gal(b1-4)GlcNAc(b1-3)Gal(b1-4)GlcNAc(b1-2)Man(a1-6)]Man(b1-4)GlcNAc(b1-4)[Fuc(a1-6)]GlcNAc
Summary of the method: as §1

[24] = target: Gal(b1-4)GlcNAc(b1-3)Gal(b1-4)GlcNAc(b1-3)Gal(b1-4)GlcNAc(b1-3)Gal(b1-4)GlcNAc(b1-3)Gal(b1-4)GlcNAc(b1-2)[Gal(b1-4)GlcNAc(b1-3)Gal(b1-4)GlcNAc(b1-3)Gal(b1-4)GlcNAc(b1-3)Gal(b1-4)GlcNAc(b1-3)Gal(b1-4)GlcNAc(b1-6)]Man(a1-6)[Gal(b1-4)GlcNAc(b1-3)Gal(b1-4)GlcNAc(b1-3)Gal(b1-4)GlcNAc(b1-3)Gal(b1-4)GlcNAc(b1-3)Gal(b1-4)GlcNAc(b1-2)Man(a1-3)]Man(b1-4)GlcNAc(b1-4)[Fuc(a1-6)]GlcNAc
Summary of the method: as §1

[25] = target: Gal(b1-4)GlcNAc(b1-3)[Fuc(a1-3)GlcNAc(b1-6)]Gal(b1-4)Glc
Summary of the method: as §1

[26] = target: Gal(b1-4)GlcNAc(b1-3)[Fuc(a1-3)[Gal(b1-4)]GlcNAc(b1-6)]Gal(b1-4)Glc
Summary of the method: as §1

[27] = target: Gal(b1-4)GlcNAc(b1-6)[Gal(b1-3)]GalNAc
Summary of the method: as §1

[28] = target: Gal3S(b1-3)[Fuc(a1-4)]GlcNAc
Summary of the method: as §1

[29] = target: GalNAc(a1-3)GalNAc(a1-3)Gal(a1-4)Gal(b1-4)GlcNAc
Summary of the method: as §1

GalNAc(b1-4)Gal(b1-4)Glc = target: GalNAc(b1-4)Gal(b1-4)Glc
Summary of the method: as §1

GalNAc(b1-4)GlcNAc = target: GalNAc(b1-4)GlcNAc
Summary of the method: as §1

[30] = target: GalNAc(b1-4)GlcNAc(b1-3)GalNAc(b1-4)GlcNAc
Summary of the method: as §1

GalNAc3S(b1-4)GlcNAc = target: GalNAc3S(b1-4)GlcNAc
Summary of the method: as §1

[31] = target: Glc(a1-3)Glc(a1-3)Man(a1-2)Man(a1-2)Man(a1-3)[Man(a1-3)[Man(a1-6)]Man(a1-6)]Man(b1-4)GlcNAc
Summary of the method: as §1

[32] = target: Glc(a1-4)Glc(a1-4)Glc(a1-4)Glc(a1-4)Glc(a1-4)Glc
Summary of the method: as §1

Glc(a1-6)Glc = target: Glc(a1-6)Glc
Summary of the method: as §1

B1: CLEC5A (Homo sapiens), Q9NY25 (protein)
chain: MNWHMIISGLIVVVLKVVGMTLFLLYFPQIFNKSNDGFTTTRSYGTVSQIFGSSSPSPNGFITTRSYGTVCPKDWEFYQARCFFLSTSESSWNESRDFCKGKGSTLAIVNTPEKLKFLQDITDAEKYFIGLIYHREEKRWRWINNSVFNGNVTNQNQNFNCATIGLTKTFDAASCDISYRRICEKNAK
[1]
  glycan array binding signal (z-score): -0.32
[2]
  glycan array binding signal (z-score): -0.32
[3]
  glycan array binding signal (z-score): 0.119
[4]
  glycan array binding signal (z-score): 0.282
[5]
  glycan array binding signal (z-score): -0.016
[6]
  glycan array binding signal (z-score): 2
[7]
  glycan array binding signal (z-score): 0.189
[8]
  glycan array binding signal (z-score): 0.56
[9]
  glycan array binding signal (z-score): 2.38
[10]
  glycan array binding signal (z-score): -0.32
Fuc(a1-4)GlcNAc
  glycan array binding signal (z-score): 11.1
[11]
  glycan array binding signal (z-score): 2.62
[12]
  glycan array binding signal (z-score): -0.327
[13]
  glycan array binding signal (z-score): -0.282
[14]
  glycan array binding signal (z-score): -0.154
[15]
  glycan array binding signal (z-score): 1.69
[16]
  glycan array binding signal (z-score): -0.037
[17]
  glycan array binding signal (z-score): -0.32
[18]
  glycan array binding signal (z-score): -0.023
Gal(b1-4)Glc
  glycan array binding signal (z-score): -0.243
[19]
  glycan array binding signal (z-score): -0.031
[20]
  glycan array binding signal (z-score): 4.98
[21]
  glycan array binding signal (z-score): 0.05
[22]
  glycan array binding signal (z-score): 0.076
[23]
  glycan array binding signal (z-score): 1.88
[24]
  glycan array binding signal (z-score): 0.25
[25]
  glycan array binding signal (z-score): -0.199
[26]
  glycan array binding signal (z-score): -0.031
[27]
  glycan array binding signal (z-score): -0.196
[28]
  glycan array binding signal (z-score): 0.015
[29]
  glycan array binding signal (z-score): -0.892
GalNAc(b1-4)Gal(b1-4)Glc
  glycan array binding signal (z-score): -0.144
GalNAc(b1-4)GlcNAc
  glycan array binding signal (z-score): -0.135
[30]
  glycan array binding signal (z-score): -0.136
GalNAc3S(b1-4)GlcNAc
  glycan array binding signal (z-score): -0.162
[31]
  glycan array binding signal (z-score): -0.32
[32]
  glycan array binding signal (z-score): 1.32
Glc(a1-6)Glc
  glycan array binding signal (z-score): 1.7
